Only some compounds are listed: those with a hit (about 3.6% of all), similar ones and a draw of the others.
MazEF act – MazEF (E. coli) toxin RNase activation; P0AE70; FAM/BHQ RNA-DNA oligo cleavage fluorescence, 5 h; activation, % at 20 µM; 0.32% of 350,000 active; AID 504720; in the data active = activation above about 50%
Autofluor counter – compound fluorescence in toxin protease inhibitor counterscreen | fluorescence intensity (no concentration beside the values) | AID 624483 | compound autofluorescence counterscreen, microsphere flow cytometry; active compounds read high | 3.1% of 360,000 active; in the data active = fluorescence intensity above about 16000; inconclusive = no clear call, values can overlap the other calls
BoNT F protease – blocks Botulinum neurotoxin F light chain protease; 0.22% of 360,000 active; inhibition, % at 10 µM; AID 588497; Multiplex microsphere protease cleavage assay, flow cytometry; in the data active = inhibition above about 35%, passing the limit was not always enough; inconclusive = no clear call, values can overlap the other calls; note: plate controls were buffer without enzyme for full effect and enzyme alone for no effect
Anthrax LF prot – anthrax lethal factor protease inhibition; P15917; multiplex microsphere protease cleavage assay, LF; inhibition, % at 10 µM; 0.12% of 360,000 active; AID 588501; in the data active = inhibition above about 30%; inconclusive = no clear call, values can overlap the other calls; note: plate controls were buffer without enzyme for full effect and enzyme alone for no effect
Target sequence (P15917 whole entry, looked up): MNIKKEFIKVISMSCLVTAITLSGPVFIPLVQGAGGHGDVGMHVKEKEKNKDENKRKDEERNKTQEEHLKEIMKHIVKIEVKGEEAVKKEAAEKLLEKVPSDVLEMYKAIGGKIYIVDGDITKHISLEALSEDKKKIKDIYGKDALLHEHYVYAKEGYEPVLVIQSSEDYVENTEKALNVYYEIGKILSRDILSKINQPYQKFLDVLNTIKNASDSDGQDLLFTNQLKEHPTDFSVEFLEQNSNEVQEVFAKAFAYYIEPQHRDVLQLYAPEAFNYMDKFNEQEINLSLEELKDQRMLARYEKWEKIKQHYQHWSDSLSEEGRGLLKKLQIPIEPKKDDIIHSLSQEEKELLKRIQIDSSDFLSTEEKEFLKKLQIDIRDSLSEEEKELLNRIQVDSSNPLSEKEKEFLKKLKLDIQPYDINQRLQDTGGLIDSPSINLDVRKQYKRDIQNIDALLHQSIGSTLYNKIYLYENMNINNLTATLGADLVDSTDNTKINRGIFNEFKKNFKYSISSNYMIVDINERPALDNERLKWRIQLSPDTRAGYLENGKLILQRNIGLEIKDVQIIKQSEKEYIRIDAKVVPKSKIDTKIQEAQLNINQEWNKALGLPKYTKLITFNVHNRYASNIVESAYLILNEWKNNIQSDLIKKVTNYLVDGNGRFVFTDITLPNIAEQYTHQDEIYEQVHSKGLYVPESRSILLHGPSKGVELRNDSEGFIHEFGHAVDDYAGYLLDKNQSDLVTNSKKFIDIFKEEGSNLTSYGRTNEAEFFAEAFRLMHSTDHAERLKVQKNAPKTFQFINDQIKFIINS
BoNT-A LC inh2 – blocks Botulinum neurotoxin A light chain protease. multiplex microsphere protease substrate cleavage, flow cytometry. inhibition, % at 10 µM. 0.17% of 360,000 active. AID 588499; in the data active = inhibition above about 30%; inconclusive = no clear call, values can overlap the other calls; note: plate controls were buffer without enzyme for full effect and enzyme alone for no effect
BoNT-A LC CP1 – blocks botulinum neurotoxin A light chain protease; shares compounds with BoNT F protease; multiplex microsphere protease assay, flow cytometry; inhibition, % at 10 µM; 3% of 720 active; in the data active = inhibition above about 32%
BoNT-F LC CP1 – blocks botulinum neurotoxin F light chain protease; shares compounds with BoNT F protease; multiplex microsphere protease cleavage assay, flow cytometry; inhibition, % at 10 µM; 720 tested, under 10 active; AID 602140
LF protease CP1 – blocks anthrax lethal factor protease | AID 602142 | multiplex microsphere protease cleavage assay, LF | 720 tested, under 10 active | shares compounds with BoNT F protease | inhibition, % at 10 µM
* = called active by the depositor; ? = inconclusive; / = no result shown; + = active, no number. Unless noted, the rule behind the calls is not given here.

SMILES	MazEF act	Autofluor counter	BoNT F protease	Anthrax LF prot	BoNT-A LC inh2	BoNT-A LC CP1	BoNT-F LC CP1	LF protease CP1
C[C@@H]1CCCCO[C@@H](CN(C)Cc2ccncc2)[C@@H](C)CN([C@H](C)CO)C(=O)c2cc(NC(=O)c3ccccc3)ccc2O1	-4.2	3663	-1.6	-8.1	0.0	/	/	/
CCOC(=O)C1(C)CCN1C(=O)c1ccccc1OC (stereo not given)	/	3037	2.9	-0.2	-0.3	/	/	/
CCc1ccc(-c2cc(C(F)(F)F)n3nc(C(=O)Nc4c(C)nn(Cc5ccccc5Cl)c4C)cc3n2)s1	-5.6	21126*	17.0	29.2	?	5.0	2.6	4.0
Cc1ccc(C)c(S(=O)(=O)Nc2cc3c4c(c2)CC(=O)N4CCC3)c1	-0.4	?	-4.9	-10.8	-0.3	/	/	/
COc1ccc(C(CNC(=O)c2cccc(S(=O)(=O)Nc3ccccc3OC)c2)N2CCCC2)cc1 (stereo not given)	-5.2	11267	36.9*	4.0	1.2	-9.9	-2.3	-3.6
CC(C)Cc1cc(C(=O)Nc2ccccc2)c2ccccc2n1	-23.2	3635	42.6*	-6.2	-1.3	-0.9	-3.7	0.1
COC(=O)c1cc(C(=O)c2cc(Cl)ccc2O)coc1=N	-4.7	4569	1.5	-5.8	0.9	/	/	/
O=S(=O)(NCc1cccnc1)c1cc(Cl)ccc1Cl	3.7	7951	37.1*	-28.6	34.2*	0.8	-5.9	2.5
O=C(NCCCN1CCN(c2cccc(Cl)c2)CC1)C1(S(=O)(=O)c2ccc(Cl)cc2)CC1	1.4	3956	-5.7	-5.6	0.3	/	/	/
Cc1ccccc1NC(=O)c1cccc(S(=O)(=O)Nc2cccc(C(=O)O)c2)c1	4.5	3658	?	-1.5	-2.9	-1.3	-1.1	-1.0
CC(=O)c1ccc(NS(=O)(=O)c2cccc(C(=O)Nc3ccccc3C(=O)O)c2)cc1	-38.5	3368	-4.6	-2.1	3.8	-0.4	-0.7	6.2
CCCCCCCCn1c(N2CCN(c3cccc(Cl)c3)CC2)nc2c1c(=O)[nH]c(=O)n2C	-2.3	9367	-0.4	5.3	-0.1	/	/	/
CC(=O)c1ccc(N2CCN(C(=O)c3cc(S(=O)(=O)N4CCOCC4)ccc3C)CC2)cc1	-2.5	?	0.2	-1.3	-2.4	/	/	/
Brc1ccc(-c2ncc3ccccn23)cc1	-2.1	3322	-1.6	9.0	1.7	0.2	-3.9	-1.5
COc1ccc(C(=O)NCCn2ccc3ccccc32)cc1OC	-29.3	5089	12.3	22.9	14.2	0.4	0.4	-2.0
COc1ccccc1N1C(=O)CC(N2CCN(c3ccc(F)cc3)CC2)C1=O (stereo not given)	1.6	3063	40.5*	19.1	-2.0	0.5	-3.8	2.1
COc1ccc(OCc2cc(C(=O)NC(C)c3nc(C)cs3)no2)c(Cl)c1 (stereo not given)	6.2	4078	-2.1	-12.2	-0.5	/	/	/
CCOC(=O)CCCCC(=O)c1[nH]c(=O)[nH]c1CSc1nc(C)cc(C)n1	3.6	4042	10.2	4.6	0.8	1.0	-1.6	-1.7
Cc1ccc(Nc2nc(C)cc(C)n2)c(Br)c1	-0.7	9927	35.1*	-22.6	31.5*	-0.2	-3.6	-2.5
COc1cccc(C(C)(O)c2nc(-c3ccc(F)cc3OC)cs2)c1 (stereo not given)	/	2959	-5.7	-10.4	-0.8	/	/	/
O=C(O)c1cc(-c2ccccc2)c(N2CCOCC2)s1	2.5	2262	21.1	69.2*	84.4*	0.4	0.2	2.3
Cc1cc2cc(CNC(=O)c3cccs3)ccc2n1C	11.7	1271	-71.5	-2.7	79.0*	15.2	-33.5	1.6
O=C(Nc1cccc(O)c1)c1c(O)c2ccccc2[nH]c1=O	0.5	3666	35.6*	-4.9	-0.4	0.6	-4.4	-5.7
CCOc1c(Br)cc(C(N)=O)cc1OCc1ccccc1	-7.1	2607	36.1*	-1.1	3.0	-1.6	0.1	-0.2
COc1ccc(C(=O)Nc2ccc3c(c2)nc2n3CCSC2)cc1	3.5	4353	38.1*	2.4	6.9	-0.1	-1.3	-5.0
SMILES	MazEF act	Autofluor counter	BoNT F protease	Anthrax LF prot	BoNT-A LC inh2	BoNT-A LC CP1	BoNT-F LC CP1	LF protease CP1
CCCCCN(C(=O)CCC(=O)OC(C)C(=O)Nc1ccccc1C)c1c(N)n(CCCC)c(=O)[nH]c1=O (stereo not given)	2.8	2881	-9.1	0.9	-0.4	/	/	/
O=c1c(/C=C(\O)c2ccc(F)cc2)nc2ccccc2n1-c1ccccc1	-516.1	14800	193.7*	32.1*	46.2*	19.7	6.8	7.9
COC(=O)CCSc1cc([N+](=O)[O-])cc2c1c(C1OCCO1)nn2-c1ccccc1	-5.0	2047	5.2	14.2	32.9*	7.6	0.4	2.3
Cn1c(=O)c(/C=C/c2ccc(F)cc2)nc2ccccc21	-12.3	4159	1.6	16.3	32.6*	23.7	2.5	9.2
Cc1ccc(NS(=O)(=O)c2ccc(Cl)c(C(=O)Nc3cccc(C(=O)O)c3)c2)cc1	4.3	4199	?	-3.7	-2.8	-0.9	-3.2	-2.5
O=C(C[C@@H]1C/C=C\C[C@@H](NC(=O)OCC2c3ccccc3-c3ccccc32)C(=O)OCCNC1=O)N[C@@H](CO)Cc1ccccc1	-30.5	2737	-7.0	-4.0	0.2	/	/	/
O=C(Nc1ccccc1)C1CCN(c2nccs2)CC1	-2.1	?	?	40.5*	40.0*	2.3	-9.2	4.4
O=C(Nc1cnn(Cc2ccc(F)cc2)c1)c1cc2nc(-c3ccco3)cc(C(F)(F)F)n2n1	8.5	3265	3.7	-3.3	0.2	1.3	4.0	-3.6
Cc1ccc(OCC2Cn3c(nc4c3c(=O)[nH]c(=O)n4C)O2)cc1C (stereo not given)	8.1	3017	14.4	31.3*	2.1	-0.6	-9.9	1.7
CCOc1cc(CNCC(O)c2ccccc2)cc(Cl)c1OC (stereo not given)	-2.1	2453	41.4*	-0.8	3.6	0.8	-10.8	-2.5
COc1ccccc1NC(=O)c1sc2nc(Cc3ccccc3)cc(C(F)(F)F)c2c1N	-35.7	7395	11.7	15.5	30.2*	6.4	-1.5	2.4
CC12CCC3C(CCC4CC(O)CCC43C)C1CC(=O)C2 (stereo not given)	/	5871	-2.2	9.0	-0.1	/	/	/
Cc1nn(Cc2ccc([N+](=O)[O-])cc2)c(=O)n1N(C)c1ncc(C(F)(F)F)cc1Cl	-8.7	4593	38.4*	-3.9	0.2	1.2	3.2	-0.1
O=C(O)c1ccc(NS(=O)(=O)c2cccc(C(=O)Nc3cccc(C(=O)O)c3)c2)cc1	3.2	3557	-10.5	1.3	-1.0	0.1	-0.6	-2.2
CCOc1ccc(-c2nnn(CC(=O)Nc3ccccc3OC)n2)cc1OCC	-48.3	8050	-13.9	-2.9	-1.2	/	/	/
OC(CNC1Cc2ccccc2C1)c1ccccc1 (stereo not given)	-2.3	2820	35.7*	-4.8	3.8	-0.8	-3.0	0.1
CCc1cc2cc3c(cc2nc1SCC(=O)Nc1nnc(C)s1)OCCO3	-14.9	6296	-5.1	-2.9	-0.4	/	/	/
CCOc1cc(/C=C2/C(=N)N3OC(C)=CC3=NC2=O)ccc1OC(=O)c1ccco1	49.2	1961	-0.5	-1.3	-0.4	/	/	/
CCCCOc1cccc(-c2nnc(N)s2)c1	4.6	3386	-1.4	1.6	-0.3	/	/	/
Cc1ccc(-c2nnc(N)s2)cc1	-1.6	2326	6.7	1.3	-0.2	/	/	/
CCOC(=O)CCCCC(=O)c1[nH]c(=O)[nH]c1CN1CCOCC1	-6.7	5310	58.8*	4.1	9.5	-1.0	-3.2	-0.6
